{
  "source": "the supplement of paper PMC3334620",
  "note": "The full ranking holds about 33,000 sequences; the median of “E-score (-0.5 to 0.5)” is about -0.0014, and the highest 2% start at about 0.25. The list comes from a sample in which the highest values are over-represented; it also holds similar and randomly drawn sequences.",
  "data": [
    {"biological_target": "T1, Cad1 (UniProt P24813)", "T1 sequence": "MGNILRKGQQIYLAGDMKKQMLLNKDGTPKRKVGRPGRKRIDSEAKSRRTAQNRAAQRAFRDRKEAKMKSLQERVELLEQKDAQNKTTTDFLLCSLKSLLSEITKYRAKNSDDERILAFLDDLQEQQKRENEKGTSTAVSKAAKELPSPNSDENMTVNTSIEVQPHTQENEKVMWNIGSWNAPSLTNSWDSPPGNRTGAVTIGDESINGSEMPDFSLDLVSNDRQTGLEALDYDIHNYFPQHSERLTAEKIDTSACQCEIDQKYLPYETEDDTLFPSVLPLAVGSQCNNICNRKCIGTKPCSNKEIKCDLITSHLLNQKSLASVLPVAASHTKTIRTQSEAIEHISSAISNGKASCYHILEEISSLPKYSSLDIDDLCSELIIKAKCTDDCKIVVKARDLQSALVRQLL", "test": "PBM E-score (8-mer binding enrichment) (E-score (-0.5 to 0.5)); higher = stronger / more preferred TF binding", "settings": "protein concentration: 100 nM; construct: GST-full length", "experimental": "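Universal 'all 10-mer' protein binding microarrays (Agilent AMADID 015681) probed with GST-tagged S. cerevisiae TFs (full-length or DBD) made by in vitro transcription/translation (PURExpress), about 100-200 nM. Bound TF was detected with fluorescent anti-GST. Each ungapped 8-mer (which stands for itself and its reverse complement) is scored by the PBM enrichment score (E-score), a modified Wilcoxon-Mann-Whitney statistic from -0.5 to +0.5, computed with the Universal PBM Analysis Suite. Scale: above 0.35 generally sequence-specific binding.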", "values": [
      {"sequence": "GAAATTAC", "PBM E-score": 0.234},
      {"sequence": "GTATAAAA", "PBM E-score": 0.18},
      {"sequence": "GCGGGTAC", "PBM E-score": 0.0345},
      {"sequence": "AATTCGGT", "PBM E-score": 0.266},
      {"sequence": "CCCCCTGA", "PBM E-score": -0.414},
      {"sequence": "ACTTATCA", "PBM E-score": 0.116},
      {"sequence": "ACGATCGA", "PBM E-score": 0.254},
      {"sequence": "GACTCTAA", "PBM E-score": -0.118},
      {"sequence": "GAATTCGC", "PBM E-score": -0.0565},
      {"sequence": "ACGCATGA", "PBM E-score": 0.0155},
      {"sequence": "ATAGCCCA", "PBM E-score": 0.062},
      {"sequence": "AGCTCCGG", "PBM E-score": -0.115},
      {"sequence": "ACCCATGA", "PBM E-score": -0.0855},
      {"sequence": "CGCGGATC", "PBM E-score": 0.0644},
      {"sequence": "AGCAGATA", "PBM E-score": -0.0464},
      {"sequence": "ACAATTAA", "PBM E-score": 0.148},
      {"sequence": "ATGGCCAT", "PBM E-score": 0.252},
      {"sequence": "ACAAATTA", "PBM E-score": 0.295},
      {"sequence": "ACGCATTA", "PBM E-score": 0.145},
      {"sequence": "TCACAAAA", "PBM E-score": 0.253},
      {"sequence": "CCCCTGCA", "PBM E-score": -0.246},
      {"sequence": "CAAATGGA", "PBM E-score": 0.0716},
      {"sequence": "ATTTAATG", "PBM E-score": 0.213},
      {"sequence": "CTCGCGGA", "PBM E-score": -0.155},
      {"sequence": "GTGTCACA", "PBM E-score": 0.252},
      {"sequence": "AAAGATTA", "PBM E-score": 0.152},
      {"sequence": "ATAAATTG", "PBM E-score": 0.253},
      {"sequence": "ATTTGTCG", "PBM E-score": 0.147},
      {"sequence": "CTAAGCAC", "PBM E-score": 0.294},
      {"sequence": "TATTACAA", "PBM E-score": 0.152},
      {"sequence": "AGAACTAG", "PBM E-score": -0.146},
      {"sequence": "ACTAACAC", "PBM E-score": 0.184},
      {"sequence": "CAGTAGTC", "PBM E-score": -0.207},
      {"sequence": "GGCGCTCA", "PBM E-score": 0.149},
      {"sequence": "AATCGCAT", "PBM E-score": 0.0873},
      {"sequence": "GGCTGGTA", "PBM E-score": -0.18},
      {"sequence": "AGATCCCT", "PBM E-score": -0.312},
      {"sequence": "CTAATCGC", "PBM E-score": 0.0731},
      {"sequence": "CCGCGCCG", "PBM E-score": 0.174},
      {"sequence": "CGAACCGC", "PBM E-score": -0.0247},
      {"sequence": "ATCGCGCC", "PBM E-score": 0.143},
      {"sequence": "AAGCGATA", "PBM E-score": 0.103},
      {"sequence": "CGGCTAAA", "PBM E-score": -0.0162},
      {"sequence": "CTGCGCGA", "PBM E-score": 0.13},
      {"sequence": "AGCTCGAA", "PBM E-score": 0.151},
      {"sequence": "ATGATGCA", "PBM E-score": 0.222},
      {"sequence": "ATCAATTA", "PBM E-score": 0.255},
      {"sequence": "CACCATCA", "PBM E-score": 0.0657},
      {"sequence": "CTCGCGAG", "PBM E-score": 0.279},
      {"sequence": "GTGACTCA", "PBM E-score": -0.0941},
      {"sequence": "ACCGATTA", "PBM E-score": 0.123},
      {"sequence": "GATTTCAA", "PBM E-score": 0.013},
      {"sequence": "ACCATCCG", "PBM E-score": -0.081},
      {"sequence": "TCAACGAA", "PBM E-score": 0.0907},
      {"sequence": "CTCAGCAA", "PBM E-score": 0.106},
      {"sequence": "AAAATGGG", "PBM E-score": -0.157},
      {"sequence": "CGTTATAA", "PBM E-score": 0.163},
      {"sequence": "GCTTACGA", "PBM E-score": 0.258},
      {"sequence": "CGAGGTGC", "PBM E-score": 0.142},
      {"sequence": "CCAATCGA", "PBM E-score": 0.105},
      {"sequence": "TCTTCAAA", "PBM E-score": -0.0389},
      {"sequence": "TGATTAAA", "PBM E-score": 0.123},
      {"sequence": "CACCGATG", "PBM E-score": -0.179},
      {"sequence": "ATTATTCA", "PBM E-score": 0.26},
      {"sequence": "ATCGGTAG", "PBM E-score": 0.0904},
      {"sequence": "GGCGCGCC", "PBM E-score": 0.172},
      {"sequence": "ACCGCCTG", "PBM E-score": -0.142},
      {"sequence": "GCAAATAC", "PBM E-score": 0.0468},
      {"sequence": "CACAAGCG", "PBM E-score": -0.145},
      {"sequence": "AACGGATG", "PBM E-score": -0.0154},
      {"sequence": "CAACATAA", "PBM E-score": 0.255},
      {"sequence": "ATATCGCG", "PBM E-score": 0.267},
      {"sequence": "ACCCGTTC", "PBM E-score": -0.0216},
      {"sequence": "GAACGGAA", "PBM E-score": -0.0319},
      {"sequence": "CTGTCGAC", "PBM E-score": -0.0383},
      {"sequence": "ATTAATGG", "PBM E-score": 0.239},
      {"sequence": "ACTAATCG", "PBM E-score": 0.356},
      {"sequence": "AAAAGTAT", "PBM E-score": 0.0548},
      {"sequence": "ATGTCTGA", "PBM E-score": 0.129},
      {"sequence": "AACGGGGT", "PBM E-score": -0.13},
      {"sequence": "TAATCGAA", "PBM E-score": 0.35},
      {"sequence": "CCTTAGCC", "PBM E-score": -0.00184},
      {"sequence": "GATTAAGA", "PBM E-score": 0.18},
      {"sequence": "CAATTACA", "PBM E-score": 0.241},
      {"sequence": "CCAGTAAA", "PBM E-score": -0.0575},
      {"sequence": "CCGGAAAC", "PBM E-score": 0.125},
      {"sequence": "ATTTATTA", "PBM E-score": 0.186},
      {"sequence": "GTCTCCTA", "PBM E-score": -0.194},
      {"sequence": "TACTAGAA", "PBM E-score": 0.0443},
      {"sequence": "ATCGGATA", "PBM E-score": 0.276},
      {"sequence": "CATGGAAA", "PBM E-score": 0.161},
      {"sequence": "AATATAAG", "PBM E-score": 0.297},
      {"sequence": "CAACGTTG", "PBM E-score": 0.263},
      {"sequence": "CCTTATTA", "PBM E-score": 0.211}
    ]}
  ]
}
